In the library only some 4.2% were active in any assay of this set; here they are far more common.
RecA splice inh: blocks M. tuberculosis RecA intein splicing; cell-free RecA intein splicing, fluorescence; 290,000 compounds, 0.75% hits; AID 2221; inhibition, % (no concentration beside the values); in the data active = inhibition above about 30%; inconclusive = no clear call, values can overlap the other calls
CCHF vOTU inh: blocks the CCHF virus ovarian tumor domain protease. CCHFV vOTU protease, Pep-AMC fluorescence. inhibition, % at 11.5 µM. 370,000 compounds, 0.55% hits. AID 651958
Mtb betalactam: beta-lactam sensitization of Mtb H37Rv. M. tuberculosis H37Rv growth with meropenem, percent inhibition. inhibition, % at 25 µM. 330,000 compounds, 0.27% hits. AID 434955; call rule not given here;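 note: growth measured after seven days incubation then overnight dye step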
Mtb FBA inh: Mtb fructose-bisphosphate aldolase inhibition; 360,000 compounds, 2.3% hits; purified M. tuberculosis FBA, fluorescence read-out; P9WQA3; inhibition, % at 1 µM; in the data active = inhibition above about 27%
GDH-TPI counter: GDH-TPI coupled enzyme inhibition counter-screen | GDH-TPI coupled enzyme counterscreen, NADH absorbance | inhibition, % at 4.8 µM | 360,000 compounds, 1.2% hits
Hits are given with their value; n = inactive; u = inconclusive; x = no result shown. Cut-off read from the data, not from the text of the source, unless noted: active = inhibition above about 30%; inactive = the rest.

SMILES	RecA splice inh	CCHF vOTU inh	Mtb betalactam	Mtb FBA inh	GDH-TPI counter
O=C(/C=C/c1ccccc1)NC(=S)NNC(=O)c1cnccn1	n	n	n	n	40.7
CCn1c(COc2ccc(Cl)cc2)nnc1SCC(=O)Nc1ccccc1-c1ccccc1	x	n	x	x	x
Cc1cccc(N2CCN(C(=O)COc3ccc4ccc(=O)oc4c3)CC2)c1C	n	n	n	n	n
COc1cc(N/C=C(\C(C)=O)c2ccccc2)cc(OC)c1	x	x	n	n	43.7
S=C(N/N=C/c1ccccc1Cl)Nc1ccccc1	n	n	n	n	n
COC(=O)[C@]12C[C@H](CC(=O)NCc3ccc(OC)c(OC)c3)C(=O)N(Cc3cccc4ccccc34)C1=C[C@H](C(C)C)O[C@@H]2C1CC1	x	n	x	x	x
Nc1[nH]c2cc(Cl)ccc2c1C(=O)NCCc1ccc(Cl)cc1	x	n	x	x	x
O=C(C1CCCN(S(=O)(=O)c2cccs2)C1)N1CCN(Cc2ccccc2)CC1 (configuration not stated)	x	n	x	x	x
C=CCN1C(=O)[C@@H](CC(=O)NCCc2ccccc2OC)[C@]2(C(=O)OCC)CCCCC/C=C/12	x	n	x	x	x
Cc1c(/C=N/NC(=O)c2ccc(Br)o2)cnn1C	n	n	n	127	n
COc1cc(C2Oc3cc(C4Oc5cc(O)cc(O)c5C(=O)C4O)ccc3OC2CO)ccc1O (configuration not stated)	n	n	n	n	36
COc1ccc(NS(=O)(=O)c2ccc(Oc3cccc(C(=O)O)c3)cc2)cc1	n	n	n	n	n
Cc1cc(C(=O)NCc2ccc(S(N)(=O)=O)cc2)cs1	n	n	n	n	n
O=C(Nc1ccccc1)Nc1ccccc1NS(=O)(=O)c1cccs1	n	n	n	n	n
O=C(NN=Cc1ccc(N(CCCl)CCCl)cc1Cl)c1cccnc1	x	n	x	n	72.0
CN1/C(=C\C(=O)COC(=O)CNC(=O)c2ccc3ccccc3c2)C(C)(C)c2ccccc21	n	n	n	n	n
O=c1cc2c(nn1Cc1ccc(Cl)cc1)-c1ccccc1CC2	n	33.3	n	n	n
O=C(c1cccnc1Cl)N1CCC(Oc2cccnc2)CC1	x	n	x	x	x
Cc1ccc(/C=C/C(=O)Nc2nnc(C)s2)o1	n	n	n	n	32.0
COCCCNC(=O)C[C@H]1C[C@@]2(C(=O)OC)C(=C[C@H](COCc3ccccc3)O[C@@H]2C)N(CCc2ccc(OC)c(OC)c2)C1=O	x	n	x	x	x
Cc1cc(C(F)(F)F)c2c(N)c(C(=O)NC3CC3)sc2n1	n	n	n	n	n
CCOc1ccc(-n2c(SCC(=O)Nc3cccc4ccccc34)nnc2-c2ccco2)cc1	x	n	x	x	x
CCOC(=O)N1CCN(C(=O)C[C@H]2C(=O)N(Cc3ccc(OC)cc3)C3=CCCCC[C@@]32C(=O)OC)CC1	x	n	x	x	x
Cc1cc2c(=O)n(NC(N)=O)c(C)nc2s1	n	n	n	150.5	n
O=C(/C=C/c1ccc2c(c1)OCO2)c1ccc(O)cc1O	x	n	x	n	40
SMILES	RecA splice inh	CCHF vOTU inh	Mtb betalactam	Mtb FBA inh	GDH-TPI counter
O=C(N/N=C/c1c(O)n(Cc2ccccc2)c(=O)[nH]c1=O)c1ccccc1O	n	n	n	n	34.8
Nc1ccc(C(=O)N/N=C/c2cn(Cc3ccc(F)cc3)c3ccccc23)cc1	n	n	n	n	33
O=C(NC1CCCCN(Cc2cccc(Cl)c2)C1=O)c1cccc(F)c1 (configuration not stated)	x	n	x	x	x
CC(C)(C)c1ccc(C#C[C@@H]2C=C[C@H]3OC(=O)CC/C=C/CCC(=O)OC[C@H]3O2)cc1	x	n	x	x	x
CCCCC(C)Sc1nc2c([nH]1)c(=S)n(C)c(=O)n2C (configuration not stated)	x	n	x	n	30.7
O=C(c1ccco1)c1cn(CC(=O)N2CCCCCC2)c2ccccc12	n	n	n	n	38
O=C(CNC(=O)c1ccncc1)N/N=C/c1ccc(O)cc1O	n	n	n	n	39.0
Oc1ccc(C=NNC(=S)Nc2ccccc2)nc1	x	n	x	n	54
COCC(C)OC(=O)c1c(N)n(Cc2ccco2)c2nc3ccccc3nc12 (configuration not stated)	n	n	n	130	n
COC(=O)c1cccc(Cn2ccc3ccc(-c4ccc5ccn(C(=O)c6ccccc6)c5c4)cc32)c1	x	n	x	x	x
CCCCNC(=O)c1ccc2c(SCC(=O)O)c3c(nc2c1)CCCC3	n	n	n	n	n
Cc1ccc2nc(SCC(=O)c3ccc(O)cc3O)[nH]c2c1	n	n	n	n	50.6
COC(=O)C1=C(C)N(C)C(=NCC2CC2)NC1c1ccc(Cl)cc1 (configuration not stated)	x	n	x	x	x
COc1ccc(N=C2Sc3ccccc3[C@@H]3C[C@H]4[C@H](CON4C)CN23)c(OC)c1	x	n	x	x	x
N#Cc1ccc(C(=O)Nc2nnc(-c3cccs3)o2)cc1	n	n	n	n	32.9
CCCCCCCCN1C(=O)[C@@H](CC(=O)N2CCOCC2)C[C@@]2(C(=O)OC)C1=C[C@H](COCc1ccccc1)O[C@@H]2C	x	n	x	x	x
CC(=O)C1C2c3ccccc3OC1(C)N=c1s/c(=C/c3cnn(C)c3)c(=O)n12 (configuration not stated)	n	n	n	n	38.0
COc1ccc(S[C@]2(C(=O)N3CCN(c4ncccn4)CC3)CC(=O)N(C(=O)CCc3ccccc3)[C@@H]2c2ccc(OC)cc2)cc1	x	n	x	x	x
CCOC(=O)c1sc(=S)n(CC)c1NC(=O)C1CC1	n	n	n	n	35

Compound activity (PubChem BioAssay)
